Bioassay records from PubChem BioAssay.
Tau fluor cs: counter-screen for tau fibril formation inhibitors; tau K18 P301L Alexa594 fluorescence, heparin fibrillization; Potency, µM (highest dose often 57.7 µM), for inactives: at the top dose activity change, negative = decrease; hit rate 0.93% among 280,000; further: nearly all actives have a fitted effect of over 55% in size
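Human K18 P301L tau (15 uM unlabeled plus 0.24 uM Alexa 594-labeled, final) in 100 mM sodium acetate pH 7 was mixed with compound and 20 uM heparin and incubated 6 hr at 37 C.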
Tau fibril ThT: blocks human tau fibril formation measured by thioflavin T; P10636; recombinant tau K18 P301L (four-repeat tau fragment), heparin-induced fibrillization, ThT fluorescence; Potency, µM (series often up to 57.4 µM), for inactives: at the highest dose activity, negative = inhibition, actives largely listed as inhibitors; hit rate 2.1% among 270,000; further: nearly all actives have a fitted effect of over 55% in size
Target sequence (P10636 561-689 P618L limits assumed): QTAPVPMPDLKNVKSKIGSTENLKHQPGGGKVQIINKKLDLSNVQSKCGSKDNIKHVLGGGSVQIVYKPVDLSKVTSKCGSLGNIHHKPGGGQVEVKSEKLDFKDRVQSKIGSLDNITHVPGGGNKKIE
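K18 P301L tau (15 uM + 0.24 uM Alexa 594-tagged), heparin 20 uM, NaOAc pH 7, 6 h 37 C; ThT 30 uM, 1 h RT, ex 450/em 510 nm.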
TexasRed fluor: counter-screen for TRb-SRC2 inhibitors: fluorescence interference; TRb/SRC2 Texas Red total fluorescence interference; Potency, µM (titrated, usually from 106 µM), for inactives: top-dose fluorescence change, negative = quenching; hit rate 0.29% among 280,000; active means well fitted curve in either direction with a large enough effect; inconclusive means small, poorly fitted or top-dose-only effect
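Human TRb ligand-binding domain at 0.6 uM with 20 nM Texas Red SRC2 peptide in Tris buffer containing 1 uM T3 and 5% DMSO, incubated with compound 5 h at ambient temperature. Total fluorescence (555/632 nm) calculated as parallel + 2 × perpendicular.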
RGS12 GoLoco inh: inhibitors of human Gai1-RGS12 GoLoco interaction (red fluorophore); P63096; Gai1:RGS12 GoLoco peptide FP, rhodamine, 10 min; Potency, µM (series often up to 61.6 µM), for inactives: top-dose activity, negative = inhibition, most hits filed as inhibitors; hit rate 0.44% among 230,000; active means well fitted inhibition curve with a large enough effect, not every such curve was filed as active; inactive means no such curve, though single readings can be large or run the other way; further: nearly all actives have a fitted effect of over 30% in size
Target sequence (P63096 whole entry, looked up): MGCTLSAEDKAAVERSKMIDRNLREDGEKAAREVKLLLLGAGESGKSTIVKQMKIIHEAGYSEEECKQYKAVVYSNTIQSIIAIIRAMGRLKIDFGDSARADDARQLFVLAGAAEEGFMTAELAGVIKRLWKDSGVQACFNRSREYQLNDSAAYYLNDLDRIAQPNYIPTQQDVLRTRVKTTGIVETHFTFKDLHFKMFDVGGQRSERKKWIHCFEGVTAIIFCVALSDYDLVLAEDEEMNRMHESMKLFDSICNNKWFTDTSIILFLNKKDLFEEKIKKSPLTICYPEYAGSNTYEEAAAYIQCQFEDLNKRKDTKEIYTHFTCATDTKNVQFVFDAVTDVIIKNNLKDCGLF
TRb SRC2 PPI: disrupts binding of human TR beta to SRC2. AID 1469. TRbeta-SRC2 peptide binding, fluorescence polarization; receptor liganded with 1 µM T3. hit rate 0.065% among 280,000. Potency, µM (highest dose often 106 µM), for inactives: at the top dose activity change, negative = inhibition, most hits filed as inhibitors;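 further: plate controls were bound peptide for no effect and peptide without receptor for full effect; nearly all actives have a fitted effect of over 50% in size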
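Human TRb LBD (0.6 uM) plus Texas Red-labeled SRC2 peptide (20 nM), 1uM T3, 5% DMSO, 5 hr at ambient temperature. Decreased polarization (555/632 nm) flags inhibition; data normalized to free and bound peptide controls.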
Tau fibril FP: inhibitors of human tau fibril formation; P10636; K18 P301L tau heparin fibrillization, Alexa594 FP, 6 h; Potency, µM (series often up to 57.7 µM), for inactives: top-dose activity, negative = inhibition, usual class: inhibitors; hit rate 0.39% among 280,000; further: nearly all actives have a fitted effect of over 55% in size
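K18 P301L tau (15 uM unlabeled/0.24 uM Alexa 594-labeled, final) + compound + heparin 20 uM final; 100 mM NaOAc pH 7; 6 hr 37 C; ThT 30 uM final added, 1 hr RT; FP ex 555/em 632 nm.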
* marks the source's active call; other numbers are inactive results; [ ] = another dose, or the depositor's remark. Compounds with a hit are over-represented: about 3.1% of the library has one in this group of screens. Unless noted, the call rests on the fitted dose curve; in most records, active means well fitted curve in the direction sought with a large enough effect; inconclusive means small, poorly fitted or top-dose-only effect, or another doubt; inactive means no such curve, though single readings can be large; an effect the other way counts as inactive or inconclusive. Unless noted, on the % scale 0 is the no-effect control and ±100 the full control effect; potency means the concentration at half of the fitted maximal effect.

`CCOc1ccc2c(O)csc2c1` gave Tau fluor cs -13%, Tau fibril ThT 25µM*, TexasRed fluor 0%, RGS12 GoLoco inh 17%, TRb SRC2 PPI -3% and Tau fibril FP inconclusive.
Screening C#CCOc1c(Br)cc(C2C(C(=O)OC)=C(C)NC3=C2C(=O)c2ccccc23)cc1OCC (stereo not drawn) returned Tau fluor cs 3.5µM*[quencher], Tau fibril ThT 6.3µM*, TexasRed fluor -4%, TRb SRC2 PPI 3% and Tau fibril FP inconclusive.
For COc1ccc(CNC(=O)c2ccc[nH]2)cc1 the results were Tau fluor cs -4%, Tau fibril ThT 4%, TexasRed fluor -8%, RGS12 GoLoco inh 13%, TRb SRC2 PPI 0% and Tau fibril FP -8%.
For O=C1C(Cl)=C(Nc2ccccc2O)C(=O)N1c1ccccc1 the results were Tau fluor cs inconclusive, Tau fibril ThT 14µM*, TexasRed fluor -3%, RGS12 GoLoco inh 11%, TRb SRC2 PPI -2% and Tau fibril FP inconclusive.
`CCN(CC)S(=O)(=O)c1ccc2c(c1)N(CC(=O)NCCc1ccc(S(N)(=O)=O)cc1)C(=O)CO2` gave Tau fluor cs -21%, Tau fibril ThT -18%, TexasRed fluor -6%, RGS12 GoLoco inh 1%, TRb SRC2 PPI -1% and Tau fibril FP 7%.
For CCOCCCNC(=O)C(NC(=O)CNC(C)=O)c1ccc(C)cc1 (stereo not drawn) the results were Tau fluor cs -4%, Tau fibril ThT -4%, TexasRed fluor 5%, RGS12 GoLoco inh -3%, TRb SRC2 PPI -2% and Tau fibril FP 3%.
`CC(C)(O)C#Cc1ccc(CN2CCN(CCc3ccccc3)C(CCO)C2)s1` (stereo not drawn) gave Tau fluor cs -9%, Tau fibril ThT -6%, TexasRed fluor 2%, RGS12 GoLoco inh 24%, TRb SRC2 PPI -3% and Tau fibril FP -5%.
Screening O=[N+]([O-])c1cc(/C=N\Nc2nc(-c3ccccc3)cs2)ccc1O returned Tau fluor cs 10µM*[quencher], Tau fibril ThT 3.2µM*, TexasRed fluor -14%, RGS12 GoLoco inh -9%, TRb SRC2 PPI -4% and Tau fibril FP inconclusive.
`CCOc1ccc(C(=O)CCC(=O)NC(C)C(=O)OC)cc1` (stereo not drawn) gave Tau fluor cs 9%, Tau fibril ThT 8%, TexasRed fluor -4%, RGS12 GoLoco inh 13%, TRb SRC2 PPI 10% and Tau fibril FP 1%.
Screening CCOc1ccc(/C=C2/SC(=O)NC2=S)cc1 returned Tau fluor cs inconclusive, Tau fibril ThT 3.2µM*, TexasRed fluor -6%, RGS12 GoLoco inh 15%, TRb SRC2 PPI -4% and Tau fibril FP -4%.
Screening CCOC(=O)c1sc2nc(C)cc(C)c2c1N returned Tau fluor cs -7%, Tau fibril ThT inconclusive, TexasRed fluor -7%, RGS12 GoLoco inh 3%, TRb SRC2 PPI 1% and Tau fibril FP 6%.
`CCOC(=O)CSc1nnc(CNc2cccc(Cl)c2)n1-c1ccccc1` gave Tau fluor cs -7%, Tau fibril ThT -3%, TexasRed fluor -3%, RGS12 GoLoco inh 0%, TRb SRC2 PPI -4% and Tau fibril FP -1%.
Screening COc1cc(/C=c2\s/c(=C(/C#N)C(=O)N3CCCC3)n(-c3ccccc3)c2=O)ccc1O returned Tau fluor cs -7%, Tau fibril ThT inconclusive, TexasRed fluor 1%, RGS12 GoLoco inh 178%, TRb SRC2 PPI -7% and Tau fibril FP 2%.
Screening O=C(O)c1ccc(N2C(=O)c3[nH]nc(-c4ccccc4)c3C2c2cccc(F)c2)cc1 (stereo not drawn) returned Tau fluor cs 4%, Tau fibril ThT 4%, TexasRed fluor 0%, TRb SRC2 PPI -3% and Tau fibril FP -10%.
C/C1=C2N=C(/C=C3N=C(/C(C)=C4\[N-]C(C)(C5N=C1C(C)(CCC(=O)NCC(C)OP(=O)([O-])O[C@H]1C(O)C(n6cnc7cc(C)c(C)cc76)O[C@@H]1CO)C5CC(N)=O)C(C)(CC(N)=O)C4CCC(N)=O)C(C)(CC(N)=O)C\3CCC(N)=O)C(C)(C)C/2CCC(N)=O.[CH2-]C1OC(n2cnc3c(N)ncnc32)C(O)C1O.[Co] (stereo partly drawn) was read as Tau fluor cs inconclusive, Tau fibril ThT 10µM*, TexasRed fluor -3%, RGS12 GoLoco inh 21%, TRb SRC2 PPI -21% and Tau fibril FP 13µM*.
CCOC(=O)c1c(-c2ccccc2)csc1NC(=O)c1nc(S(=O)(=O)CC)ncc1Cl was read as Tau fluor cs inconclusive, Tau fibril ThT 13µM*, TexasRed fluor 12%, TRb SRC2 PPI -7% and Tau fibril FP inconclusive.
For O=C(NCC1CCCO1)c1cc2c(s1)CCC2 (stereo not drawn) the results were Tau fluor cs -4%, Tau fibril ThT -7%, TexasRed fluor -2%, RGS12 GoLoco inh -5%, TRb SRC2 PPI 10% and Tau fibril FP -5%.
`O=C1C(NS(=O)(=O)c2cccs2)=C(N2CCN(c3ccccc3)CC2)C(=O)c2ccccc21` gave Tau fluor cs inconclusive, Tau fibril ThT 6.3µM*, TexasRed fluor -3%, RGS12 GoLoco inh -5%, TRb SRC2 PPI -2% and Tau fibril FP inconclusive.
For Oc1ccc2oc3c(c2c1/C=N/n1cnnc1)CCCC3 the results were Tau fluor cs -5%, Tau fibril ThT 2%, TexasRed fluor -1%, RGS12 GoLoco inh 3%, TRb SRC2 PPI 10% and Tau fibril FP 1%.
O=C(Nc1ccc(Nc2ccncc2)cc1)c1ccc(Nc2ccnc3ccc([N+](=O)[O-])cc23)cc1[N+](=O)[O-] was read as Tau fluor cs 11µM*[quencher], Tau fibril ThT inconclusive, TexasRed fluor inconclusive, RGS12 GoLoco inh 36%, TRb SRC2 PPI 5% and Tau fibril FP -3%.
CN(C)c1ccc(NC(=O)c2cn(-c3ccccc3)nc2-c2cccs2)cc1 was read as Tau fluor cs 8.9µM*[quencher], Tau fibril ThT inconclusive, TexasRed fluor -1%, RGS12 GoLoco inh -6%, TRb SRC2 PPI 0% and Tau fibril FP 14%.
`CCOC(=O)c1c(C)[nH]c(N=Nc2ccc(C)cc2)c1C` gave Tau fluor cs inconclusive, Tau fibril ThT 7.9µM*, TexasRed fluor -5%, RGS12 GoLoco inh 14%, TRb SRC2 PPI -9% and Tau fibril FP 22%.
`COc1cc(/C=C/C(=O)c2cccs2)cc(OC)c1OC` gave Tau fluor cs -6%, Tau fibril ThT inconclusive, TexasRed fluor -2%, RGS12 GoLoco inh -2%, TRb SRC2 PPI -7% and Tau fibril FP 1%.
For COc1ccc(NC(=O)c2ccco2)cc1NC(=O)c1ccc(OC(C)C)cc1 the results were Tau fluor cs -18%, Tau fibril ThT -16%, TexasRed fluor 0.35µM*[quencher], TRb SRC2 PPI -12% and Tau fibril FP 9%.
For Cc1ccnc(NC(=O)CSc2cc(=O)n(C)c3ccccc23)c1 the results were Tau fluor cs -5%, Tau fibril ThT 0%, TexasRed fluor -7%, RGS12 GoLoco inh 10%, TRb SRC2 PPI -6% and Tau fibril FP 6%.
For CCOc1ccc(N2C(=O)S/C(=C\c3ccc(O)c(OCC)c3)C2=O)cc1 the results were Tau fluor cs inconclusive, Tau fibril ThT inconclusive, TexasRed fluor -1%, RGS12 GoLoco inh 3%, TRb SRC2 PPI -2% and Tau fibril FP inconclusive.
